Assay outcomes (PubChem)
HT1080NT lethal – qHTS for induction of synthetic lethality in tumor cells producing 2HG: qHTS for the HT-1080-NT fibrosarcoma cell line; Potency, µM (doses to about 46.1 µM), for inactives: at the top dose activity, negative = less viability, most hits filed as cytotoxic; AID 686970, 2013; hit rate 1.6% among 360,000; HT-1080-NT fibrosarcoma viability, CellTiter-Glo ATP luminescence, 48 h;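 further: NT is the 2HG producing partner of a matched IDH1 knockdown line; 0% = DMSO-treated cells and -100% = media-only wells without cells; nearly all actives have a fitted effect of over 55% in size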
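A 48-hour cytotoxicity screen used HT-1080-NT cells plated 2 hours before compound delivery. ATP-based CellTiter-Glo luminescence measured viability, normalized to DMSO and no-cell controls.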
DT40 TDP1 CPT – qHTS for Inhibitors of human tyrosyl-DNA phosphodiesterase 1 (TDP1): qHTS in cells in presence of CPT. hit rate 12% among 420,000. Potency, µM (titrated, usually from 46.2 µM), inactives show top-dose activity change, negative = growth inhibition, hits mostly inhibitors. chicken DT40 Tdp1-/-;hTDP1 cells + 20 nM CPT, ATP luminescence, 48 h; further: nearly all actives have a fitted effect of over 55% in size
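Cell growth measured by CellTiter-Glo luminescence after a minimum 48 h, 37 C compound exposure with 20 nM CPT in Tdp1-knockout DT40 cells stably expressing hTDP1, seeded 400/well; qHTS titration format.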
HT1080 IDH1KD tx – qHTS for induction of synthetic lethality in tumor cells producing 2HG: qHTS for the HT-1080-IDH1KD cell line; hit rate 2% among 360,000; HT-1080 IDH1 knockdown viability, ATP luminescence, 48 h; Potency, µM (highest dose often 46.1 µM), for inactives: at the top dose activity, negative = toxicity, actives largely listed as cytotoxic;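 further: 0% = DMSO wells and -100% = cell-free medium wells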
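HT-1080-IDH1KD cells (IDH1 knocked down), 750/well in RPMI with 5% FBS, treated with compound 48 h at 37 degrees C. Viability by CellTiter-Glo luminescence, normalised to DMSO and no-cell wells; concentration-response curves classed.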
KB-3-1 cytotox – qHTS assay for MDR1-selective chemotherapeutics: Primary screen using the parental adenocarcinoma cell KB-3-1; KB-3-1 viability, CellTiter-Glo ATP luminescence, 72 h; AID 1347075, 2019; Potency, µM (doses to about 46.1 µM), most hits filed as cytotoxic; hit rate 1.4% among 400,000; further: nearly all actives have a fitted effect of over 60% in size
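KB-3-1 parental drug-naive adenocarcinoma cells in DMEM/10% FBS, incubated 72 h at 37 C with pin-transferred compounds across a concentration series. Viability by CellTiter-Glo luminescence; concentration-response curves fitted after normalization.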
TDP1 cell noCPT – qHTS for Inhibitors of human tyrosyl-DNA phosphodiesterase 1 (TDP1): qHTS in cells in absence of CPT; DT40 Tdp1-/- hTDP1 cells, no CPT, ATP luminescence, 48 h; Potency, µM (doses to about 46.2 µM), for the others: top-dose activity change, negative = growth inhibition, most hits filed as inhibitors; hit rate 15% among 420,000; further: nearly all actives have a fitted effect of over 55% in size
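Growth of hTDP1-complemented DT40 Tdp1-knockout cells is measured by ATP luminescence after at least 48 hr compound exposure at 37 °C, with DMSO substituting for the 20 nM CPT used in the parallel screen.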
KB-V1 cytotox – qHTS assay for MDR1-selective chemotherapeutics: Primary screen using the drug-selected MDR subline cells KB-V1; KB-V1 MDR cells viability, CellTiter-Glo, 72 h; Potency, µM (series often up to 46.1 µM), hits mostly cytotoxic; hit rate 3.4% among 400,000; AID 1347076, 2019; further: nearly all actives have a fitted effect of over 60% in size
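KB-V1 cells (P-gp-expressing MDR subline of KB-3-1) in phenol-red-free DMEM with 10% FBS were exposed to library compounds over a concentration series for 72 h at 37 degrees C. Viability read by CellTiter-Glo luminescence; concentration-effect curves fitted after normalization.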
* = called active by the depositor; i = inactive; ? = inconclusive; nt = no result given; [ ] = dose if it differs, or a comment. Hits are enriched below; roughly 19% of the tested compounds scored in any of these assays. The call rests on the fitted dose curve; in most records, active means well fitted curve in the direction sought with a large enough effect; inconclusive means small, poorly fitted or top-dose-only effect, or another doubt; inactive means no such curve, though single readings can be large; an effect the other way counts as inactive or inconclusive. Unless noted, on the % scale 0 is the no-effect control and ±100 the full control effect; potency means the concentration at half of the fitted maximal effect.

SMILES	HT1080NT lethal	DT40 TDP1 CPT	HT1080 IDH1KD tx	KB-3-1 cytotox	TDP1 cell noCPT	KB-V1 cytotox
COc1cccc(NS(=O)(=O)c2ccc3c(c2)CCCN3C(C)=O)c1	-15%	?	-8%	i	?	21µM*
CCCCN1/C(=C/c2ccc3ccccc3[n+]2CC)Sc2ccccc21	?	0.26µM*	15µM*	i	0.23µM*	i
CCOC(=O)c1c(C)[nH]c(C(=O)N2CCN(C(=O)OCC)CC2)c1C	5%	0%	2%	i	11%	?
Cn1c(SCC(=O)NCC2CCCO2)nnc1-c1ccco1 (stereo unspecified)	6%	7%	1%	i	4%	i
CC(Oc1ccc(Cl)cc1Cl)c1ccnc2nc(N3CCOCC3)nn12 (stereo unspecified)	-17%	?	-18%	i	18µM*	?
CC(C)(C)OC(=O)N1CCC(c2c(C(=O)NC3CC3)cnn2-c2ccccc2)CC1	?	-3%	22%	i	5%	i
COc1ccc(C(=O)NCC2(c3ccccc3)CCOCC2)cc1[N+](=O)[O-]	13%	?	11%	i	29µM*	?
CCOC(=O)c1cc(CC)sc1NC(=O)C(c1ccccc1)c1ccccc1	-1%	?	-11%	i	?	i
COCc1cc(C)nc2sc(C(=O)NCCO)c(-n3cccc3)c12	5%	-7%	5%	i	17%	i
Cc1ccc(C)c(NC(=O)CCc2nnc3ccc(NCc4ccco4)nn23)c1	0%	5%	0%	i	-2%	i
COc1ccc(-n2c(CCc3ccccc3)nnc2SCC(=O)NCc2ccccc2)cc1	-1%	?	-7%	i	?	i
O=C1C2C3c4ccccc4C(c4ccccc43)C2C(=O)N1/N=C/c1cccc(O)c1 (stereo unspecified)	-7%	21µM*	-12%	i	?	?
CCCC(O)(CCN1CCOCC1)c1ccc(Br)cc1 (stereo unspecified)	0%	?	-6%	i	?	i
Cc1cc(C)c2c(CC(=O)Nc3ccc(S(=O)(=O)Nc4ncccn4)cc3)coc2c1	nt	-17%	nt	i	-14%	i
Cc1ccccc1-c1noc(CCC(=O)Nc2cccc(C)c2C)n1	nt	-10%	nt	i	16µM*	?
COc1ccc2ncc3c(-c4ccc(C)c(C)c4)nn(CC(=O)Nc4ccccc4)c3c2c1	nt	15µM*	nt	i	18µM*	?
COc1ccc(-n2ncc(S(=O)(=O)c3ccccc3)c2-c2ccc(Cl)cc2)cc1	-15%	26µM*	-27%	?	21µM*	i
CCN(Cc1ccc(OC)c(F)c1)C(=O)/C=C/c1ccc(S(=O)(=O)N2CCOCC2)cc1	-16%	?	-18%	i	23µM*	i
Cc1cc(NC(=O)CSc2nc3ccccc3c(=O)n2Cc2ccccc2)no1	-16%	-3%	-6%	i	-26%	i
O=c1c2c3c(sc2n(CCN2CCOCC2)c(=O)n1Cc1ccco1)CCCCC3	-1%	8.2µM*	-2%	i	10µM*	?
CCN(Cc1ccncc1)Cc1ccc2c(c1)CN(C(=O)c1ccc(OC)cc1)CCO2	nt	-1%[9.04 µM]	nt	nt	-27%	nt
CCC1(C2CCN(C(=O)c3ccc4ccccc4c3)CC2)NC(=O)N(CCc2scnc2C)C1=O (stereo unspecified)	nt	-4%[9.04 µM]	nt	nt	-20%	nt
CCOc1ccc(CCNC(=O)c2c3c(nc4ccccc24)C(=O)N(C2CCCCC2)C3)cc1	nt	16µM*	nt	i	21µM*	i
Cc1ccc(S(=O)(=O)N2CCN(c3nc(-c4ccccc4)nc4ccccc34)CC2)cc1	nt	7%	nt	?	-16%	i
COc1ccccc1CNC(=O)c1cnn(-c2nccc(-c3cccs3)n2)c1C	nt	18µM*	nt	nt	?	nt
SMILES	HT1080NT lethal	DT40 TDP1 CPT	HT1080 IDH1KD tx	KB-3-1 cytotox	TDP1 cell noCPT	KB-V1 cytotox
COc1ccc2[nH]c(C)cc2c1	nt	1%	nt	i	4%	i
Cc1cc(N)n2ncc(-c3ccc(F)cc3)c2n1	?	-13%	?	i	0%	i
Cc1cc(C)c(S(=O)(=O)Nc2c(C)[nH]c(=O)[nH]c2=O)c(C)c1	-27%	16µM*	-21%	i	23µM*	i
Cc1ccc(N2CCN(c3ccc(C)cc3)C2c2cccnc2)cc1	-27%	23µM*	-1%[9.24 µM]	i	?	i
COc1ccc(-n2ncc(C(C)NS(=O)(=O)c3cc(C)sc3C)c2C)cc1 (stereo unspecified)	0%	?	-7%	i	16µM*	?
CCOc1ccc(S(=O)(=O)N2CCC(C(=O)NC3CCCC3)CC2)cc1	8%	11%	6%	i	5%	i
